FLuc modulator: qHTS profiling assay for firefly luciferase inhibitor/activator using purifed enzyme and Km concentrations of substrates (counterscreen for miR-21 project) | Luciferin 4-monooxygenase (Photinus pyralis), P08659 | purified FLuc, Km substrates, luminescence inhibition | Potency, µM (top dose mostly 57.5 µM), hits mostly inhibitors | 6.9% of 360,000 active | AID 588342, 2011; note: nearly all actives have a fitted effect of over 55% in size
Target sequence (P08659 whole entry, looked up): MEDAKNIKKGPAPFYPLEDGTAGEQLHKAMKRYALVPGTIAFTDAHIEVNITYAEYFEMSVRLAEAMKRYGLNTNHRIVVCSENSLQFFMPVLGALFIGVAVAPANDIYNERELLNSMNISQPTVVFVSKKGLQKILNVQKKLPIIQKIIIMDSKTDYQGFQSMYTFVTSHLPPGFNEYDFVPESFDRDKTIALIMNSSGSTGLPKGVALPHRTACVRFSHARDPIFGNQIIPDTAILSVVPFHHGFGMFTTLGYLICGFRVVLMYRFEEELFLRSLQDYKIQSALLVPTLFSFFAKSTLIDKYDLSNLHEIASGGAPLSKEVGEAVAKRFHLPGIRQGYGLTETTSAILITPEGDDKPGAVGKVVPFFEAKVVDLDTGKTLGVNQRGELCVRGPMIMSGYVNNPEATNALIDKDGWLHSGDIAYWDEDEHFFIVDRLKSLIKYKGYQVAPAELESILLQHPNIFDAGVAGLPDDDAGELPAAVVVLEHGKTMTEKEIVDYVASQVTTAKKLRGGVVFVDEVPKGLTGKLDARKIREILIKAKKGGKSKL
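Purified P. pyralis luciferase, 10 nM final, with Km-level 10 uM D-luciferin and 10 uM ATP in 50 mM Tris acetate pH 7.5, 10 mM Mg acetate, 0.01% Tween-20, 0.05% BSA; 6-point qHTS titration about 60 µM downward; luminescence read.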
ELG1 genotoxic: qHTS screen for small molecules that induce genotoxicity in human embryonic kidney (HEK293T) cells expressing luciferase-tagged ELG1. AID 504466, 2011. 1.3% of 330,000 active. HEK293T ELG1-luciferase reporter, luminescence, 16 h. Potency, µM (titrated, usually from 46 µM), actives largely listed as activators; note: nearly all actives have a fitted effect of over 60% in size
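Cells (2,000/well) expressing the ELG1-luciferase fusion are dosed by pin tool and kept 16 hr at 37 °C, 5% CO2. Signal comes from ONE-Glo luciferase reagent after 30 min at room temperature.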
NPC1 prom act: qHTS Assay for NPC1 Promoter Activators | 2.4% of 320,000 active | Huh7 NPC1 promoter luciferase reporter, 24 h | Potency, µM (series often up to 9.22 µM), actives largely listed as activators; note: nearly all actives have a fitted effect of over 60% in size
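Compounds in DMSO were transferred onto Huh7 NPC1-luciferase reporter cells pre-incubated 2 h; after 24 h at 37 °C, Amplite reagent was dispensed and luminescence recorded 10 min later.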
SMN2 splice enh: qHTS Assay for Enhancers of SMN2 Splice Variant Expression | HEK293 SMN2-luciferase splicing reporter, luminescence, 30-36 h | Potency, µM (titrated, usually from 46.1 µM), hits mostly activators | 2.8% of 210,000 active; note: nearly all actives have a fitted effect of over 55% in size
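HEK293 cells carry an SMN2 […]–luciferase reporter in which exon 7 inclusion puts luciferase in frame. Cells were plated 10-12 h before compound addition, then incubated 30-36 h at 37C. ONE-Glo luminescence was read; sodium butyrate at 4.5 mM final served as control.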
KinaseGlo FLuc: Counterscreen for Luciferase (Kinase-Glo TM) Inhibition; Luciferin 4-monooxygenase (Photuris pensylvanica), Q27757; 0.28% of 200,000 active; Potency, µM (series often up to 38.3 µM), most hits filed as inhibitors; Kinase-Glo luciferase, ATP luminescence, 8 min; note: nearly all actives have a fitted effect of over 60% in size
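Inhibition of Kinase-Glo luciferase light generation was assessed at 10 uM ATP in pH 7.2 imidazole buffer, with luminescence measured after eight minutes at ambient temperature.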
Rab9 promoter act: qHTS Assay for Rab9 Promoter Activators; 2.8% of 320,000 active; AID 485297, 2010; Huh7 Rab9 promoter-luciferase reporter, luminescence, 24 h; Potency, µM (top dose mostly 9.22 µM), hits mostly activators; note: nearly all actives have a fitted effect of over 60% in size
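Cell-based reporter: Huh7 stable for Rab9 promoter-driven luciferase, plated in reduced-serum medium with 10% FBS at 1500 cells/well, compound-treated 24 h at 37 °C, luminescence read after 10 min reagent.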
Numbers stand for hits; [ ] = dose if it differs, or a comment. An excerpt weighted towards active compounds, which were near 7.5% of everything screened. Calls come from the whole dose curve; as a rule, active = well fitted curve in the direction sought with a large enough effect; inconclusive = small, poorly fitted or top-dose-only effect, or another doubt; inactive = no such curve, though single readings can be large; an effect the other way counts as inactive or inconclusive.

What do the screens show for `O=C(Nc1ccccc1C(=O)O)c1ccc(NC(=O)C2CC2)cc1`?
FLuc modulator: inactive; ELG1 genotoxic: inactive; NPC1 prom act: inactive; Rab9 promoter act: inactive

Results for C=C[C@H]1CCC=C2C(=O)CCC[C@@H]21 ?
SMN2 splice enh: inactive; KinaseGlo FLuc: inactive

Results for Cc1ccc2c(c1)Sc1c(ccc3ccccc13)N2 ?
FLuc modulator: 12µM; ELG1 genotoxic: inconclusive; NPC1 prom act: inconclusive; Rab9 promoter act: 2.51µM

How did O=C(Nc1cccc(Cl)c1Cl)c1ccc(-c2ccccc2)cc1 do in these assays?
FLuc modulator: inconclusive; ELG1 genotoxic: inconclusive; NPC1 prom act: 2.51µM; SMN2 splice enh: inconclusive; KinaseGlo FLuc: inactive; Rab9 promoter act: inconclusive

Results for CC(C)c1ccc(OCc2ccc(C(=O)O)o2)cc1 ?
FLuc modulator: 0.43µM; ELG1 genotoxic: inconclusive; NPC1 prom act: inconclusive; Rab9 promoter act: inconclusive

How did CSc1cccc(NC(=O)CN(C)S(=O)(=O)c2ccc(C)cc2)c1 do in these assays?
FLuc modulator: inactive; ELG1 genotoxic: inactive; NPC1 prom act: inactive; Rab9 promoter act: inactive

How did COc1ccc(-c2cc(C(=O)Nc3ccc(S(=O)(=O)Nc4ncccn4)cc3)c3ccccc3n2)cc1 do in these assays?
FLuc modulator: 4.8µM; ELG1 genotoxic: inactive; NPC1 prom act: inactive; Rab9 promoter act: inactive

How did CCCc1c(NC(=O)Nc2ccc(Cl)cc2Cl)cnn1-c1ccccc1 do in these assays?
FLuc modulator: inactive; ELG1 genotoxic: inactive; NPC1 prom act: inactive; Rab9 promoter act: inactive

How did O=C(CSc1cn(CCNC(=O)c2ccccc2F)c2ccccc12)Nc1ccc(F)cc1 do in these assays?
FLuc modulator: inactive; SMN2 splice enh: inactive

How did Cc1cc(Cl)c2oc(C(=O)N(C)Cc3ccon3)c(C)c2c1 do in these assays?
FLuc modulator: 13.5µM; ELG1 genotoxic: 18.3µM; NPC1 prom act: 3.98µM; Rab9 promoter act: 2.82µM

Results for CCOc1ccc2nc(SCCNS(=O)(=O)c3ccccc3)sc2c1 ?
FLuc modulator: inconclusive; ELG1 genotoxic: inactive; NPC1 prom act: inactive; SMN2 splice enh: inactive; KinaseGlo FLuc: inactive; Rab9 promoter act: inactive

How did CN(CCc1ccccn1)C(=O)CCc1nnc(CCCc2ccccc2)o1 do in these assays?
FLuc modulator: 15.1µM; ELG1 genotoxic: inconclusive; NPC1 prom act: inconclusive; KinaseGlo FLuc: inactive; Rab9 promoter act: inconclusive

How did CCCOC(=O)c1cc(-c2ccc(C=O)o2)ccc1Cl do in these assays?
FLuc modulator: inconclusive; ELG1 genotoxic: inactive; NPC1 prom act: inactive; SMN2 splice enh: inconclusive; KinaseGlo FLuc: inactive; Rab9 promoter act: inactive

Results for N#CC1=C(N)N2C(=C(C#N)C1c1ccccc1)Sc1ccccc12 (configuration not stated) ?
FLuc modulator: inactive; ELG1 genotoxic: inactive; NPC1 prom act: inactive; SMN2 splice enh: inconclusive; KinaseGlo FLuc: inactive; Rab9 promoter act: inactive

What do the screens show for `O=C(Cn1nnc(-c2ccc(OCc3ccccc3F)cc2)n1)N1CCOCC1`?
FLuc modulator: 2.7µM; ELG1 genotoxic: inconclusive; NPC1 prom act: inconclusive; SMN2 splice enh: inactive; KinaseGlo FLuc: inactive; Rab9 promoter act: inconclusive

How did O=C(CN1C(=O)C2(SCC(=O)N2c2cccc(Cl)c2)c2ccccc21)NCCc1ccccc1 (configuration not stated) do in these assays?
FLuc modulator: inactive

Results for COc1ccccc1NC(=O)c1cc2c(CO)cnc(C)c2oc1=Nc1ccc(OC)c(OC)c1 ?
FLuc modulator: inactive; ELG1 genotoxic: inactive; NPC1 prom act: inactive; Rab9 promoter act: inactive

How did CC1CCc2c(sc3nc(SCC(=O)O)n(-c4ccccc4)c(=O)c23)C1 (configuration not stated) do in these assays?
FLuc modulator: 21µM; ELG1 genotoxic: inactive; NPC1 prom act: inactive; Rab9 promoter act: inactive

What do the screens show for `O=C1c2ccccc2C(=O)N1CCSc1nncs1`?
FLuc modulator: inactive; ELG1 genotoxic: inactive; NPC1 prom act: inactive; SMN2 splice enh: inactive; KinaseGlo FLuc: inactive; Rab9 promoter act: inactive

Results for CCOc1cc(/C=N/NC(=O)c2ccc(N(C)S(=O)(=O)c3ccccc3)cc2)ccc1OC ?
FLuc modulator: inactive; ELG1 genotoxic: inactive; NPC1 prom act: inactive; Rab9 promoter act: inactive

What do the screens show for `CC(=O)Nc1nc2ccc(S(=O)(=O)N3CCCCC3)cc2s1`?
FLuc modulator: inactive; ELG1 genotoxic: inactive; NPC1 prom act: inactive; Rab9 promoter act: inactive

Results for CCn1c(O)c(/C=C2\C=Nc3ccccc32)sc1=O ?
FLuc modulator: 2.69µM; ELG1 genotoxic: 6.51µM; NPC1 prom act: inconclusive; SMN2 splice enh: 22.4µM; KinaseGlo FLuc: inactive; Rab9 promoter act: 1.41µM

What do the screens show for `COc1ccc(Nc2nccc(-c3cccc(N)c3)n2)cc1`?
FLuc modulator: 2.7µM; ELG1 genotoxic: inactive; NPC1 prom act: 1.8µM; Rab9 promoter act: inconclusive

How did O=C(c1ccc2oc(CCCc3ccccc3)nc2c1)N1CCCC(CCCO)C1 (configuration not stated) do in these assays?
FLuc modulator: inactive; ELG1 genotoxic: inactive; NPC1 prom act: inactive; Rab9 promoter act: inactive

What do the screens show for `N#C/C(=C\c1cccnc1)c1ccccn1`?
FLuc modulator: inactive; ELG1 genotoxic: inactive; NPC1 prom act: inactive; Rab9 promoter act: inactive

What do the screens show for `O=C(O)c1cccc(NC(=O)c2ccc3c(c2)C(=O)N(C2CCCCC2)C3=O)c1`?
FLuc modulator: 0.19µM; ELG1 genotoxic: inconclusive; NPC1 prom act: 1.58µM; Rab9 promoter act: 1µM

How did COC(=O)CNC(=O)N1CCN(S(=O)(=O)c2ccc3c(ccn3C)c2)CC1 do in these assays?
FLuc modulator: inactive

How did O=[N+]([O-])c1ccccc1S(=O)(=O)Nc1cccc(-c2ccc(N3CCOCC3)nn2)c1 do in these assays?
FLuc modulator: 2.7µM; ELG1 genotoxic: inconclusive; NPC1 prom act: inactive; Rab9 promoter act: inconclusive

What do the screens show for `CN(NC1CC(=O)N(c2ccccc2)C1=O)c1ccccc1` (configuration not stated)?
FLuc modulator: inactive; ELG1 genotoxic: inactive; NPC1 prom act: inactive; SMN2 splice enh: inactive; KinaseGlo FLuc: inactive; Rab9 promoter act: inactive

How did COc1cccc(Nc2nnc(SCC3CCCCO3)s2)c1 (configuration not stated) do in these assays?
FLuc modulator: 12µM; ELG1 genotoxic: inactive; NPC1 prom act: inactive; SMN2 splice enh: inactive; KinaseGlo FLuc: inactive; Rab9 promoter act: inactive

How did COc1ccc(/C(C)=N/NC(=O)c2nc(C)cc(C)n2)cc1 do in these assays?
FLuc modulator: 24µM; ELG1 genotoxic: 5.6µM; NPC1 prom act: inconclusive; SMN2 splice enh: 11µM; KinaseGlo FLuc: inactive; Rab9 promoter act: inconclusive

How did CCC(C)C(NC(N)=O)C(=O)Nc1ccc(C(=O)OC)cc1 (configuration not stated) do in these assays?
FLuc modulator: inactive; ELG1 genotoxic: inactive; NPC1 prom act: inactive; SMN2 splice enh: inactive; KinaseGlo FLuc: inactive; Rab9 promoter act: inactive

Compound activity (PubChem BioAssay)
